What was measured:
Test in all cases: log2 ratio of Biotin-Ahx-Ub-VS probe labelling (fragment/DMSO); higher = less target engagement (more negative = stronger competition), active = hit call of the paper (q ≤ 0.05, log2 ratio ≤ -1)
Conditions in all cases: compound concentration: 200 uM; treatment time: 3 h
[1] = biological target: T1, OTUD6B (UniProt Q8N6M0)
T1 sequence (whole entry): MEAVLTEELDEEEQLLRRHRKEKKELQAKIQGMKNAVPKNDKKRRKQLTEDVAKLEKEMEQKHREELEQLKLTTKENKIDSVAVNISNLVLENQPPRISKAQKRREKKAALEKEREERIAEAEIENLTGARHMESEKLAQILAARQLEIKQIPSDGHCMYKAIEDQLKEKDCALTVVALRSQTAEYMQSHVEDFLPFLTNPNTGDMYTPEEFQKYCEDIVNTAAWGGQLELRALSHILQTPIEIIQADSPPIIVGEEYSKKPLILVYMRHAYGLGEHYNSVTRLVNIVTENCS
Outline: (§1)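 The table lists average log2 ratios of fragment over vehicle, from an unpaired t-test on global-median-normalised Spectronaut label-free quantities. Proteins with ≥2 unique peptides were used. Samples were HEK293T lysate (495 µg) treated in triplicate with fragment at 200 µM or vehicle for 3 h, then with Biotin-Ahx-Ub-VS (0.5 µM final) for 1 h, with labelled DUBs NeutrAvidin-enriched and run by diaPASEF LC-MS/MS.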

[2] = biological target: T2, OTUD7B (UniProt Q6GQQ9)
T2 sequence (whole entry): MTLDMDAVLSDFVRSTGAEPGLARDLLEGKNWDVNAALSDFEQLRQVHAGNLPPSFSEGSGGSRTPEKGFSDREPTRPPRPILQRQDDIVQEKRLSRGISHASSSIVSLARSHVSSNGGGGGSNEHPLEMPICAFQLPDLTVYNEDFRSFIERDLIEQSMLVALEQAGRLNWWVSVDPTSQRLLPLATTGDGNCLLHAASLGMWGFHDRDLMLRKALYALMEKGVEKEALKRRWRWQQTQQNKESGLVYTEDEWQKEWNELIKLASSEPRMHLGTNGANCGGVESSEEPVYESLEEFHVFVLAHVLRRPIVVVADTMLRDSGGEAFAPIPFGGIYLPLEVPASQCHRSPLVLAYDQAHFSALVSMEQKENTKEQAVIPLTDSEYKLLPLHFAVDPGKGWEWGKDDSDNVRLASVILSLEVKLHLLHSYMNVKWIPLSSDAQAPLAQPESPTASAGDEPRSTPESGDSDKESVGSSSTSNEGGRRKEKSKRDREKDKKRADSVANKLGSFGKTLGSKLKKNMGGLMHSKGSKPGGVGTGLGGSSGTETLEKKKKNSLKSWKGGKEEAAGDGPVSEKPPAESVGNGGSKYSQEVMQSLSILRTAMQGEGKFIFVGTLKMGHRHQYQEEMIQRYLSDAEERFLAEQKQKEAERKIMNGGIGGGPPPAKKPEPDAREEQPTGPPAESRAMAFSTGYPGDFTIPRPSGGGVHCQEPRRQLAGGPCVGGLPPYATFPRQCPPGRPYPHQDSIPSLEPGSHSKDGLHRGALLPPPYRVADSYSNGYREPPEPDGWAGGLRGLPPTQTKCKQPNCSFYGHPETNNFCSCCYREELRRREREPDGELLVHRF
Outline: as §1

[3] = biological target: PRPF8 (UniProt Q6P2Q9)
Outline: as §1

[4] = biological target: T3, PSMD7 (UniProt P51665)
T3 sequence (whole entry): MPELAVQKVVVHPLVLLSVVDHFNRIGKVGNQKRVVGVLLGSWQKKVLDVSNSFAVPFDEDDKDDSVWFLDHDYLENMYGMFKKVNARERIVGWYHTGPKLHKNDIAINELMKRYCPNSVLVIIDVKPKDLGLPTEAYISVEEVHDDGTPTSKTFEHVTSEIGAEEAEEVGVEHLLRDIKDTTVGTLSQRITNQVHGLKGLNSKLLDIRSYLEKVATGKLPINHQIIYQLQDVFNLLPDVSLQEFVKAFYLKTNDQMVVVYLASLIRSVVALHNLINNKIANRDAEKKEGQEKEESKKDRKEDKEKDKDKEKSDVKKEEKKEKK
Outline: as §1

[5] = biological target: UCHL1 (UniProt P09936)
Outline: as §1

[6] = biological target: T4, UCHL3 (UniProt P15374)
T4 sequence (whole entry): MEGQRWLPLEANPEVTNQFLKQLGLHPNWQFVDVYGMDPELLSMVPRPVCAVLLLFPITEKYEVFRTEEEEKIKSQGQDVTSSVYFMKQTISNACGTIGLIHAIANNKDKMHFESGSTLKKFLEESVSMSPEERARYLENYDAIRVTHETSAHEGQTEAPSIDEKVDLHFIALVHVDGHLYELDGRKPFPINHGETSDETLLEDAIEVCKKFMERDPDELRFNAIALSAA
Outline: as §1

[7] = biological target: T5, UCHL5 (UniProt Q9Y5K5)
T5 sequence (whole entry): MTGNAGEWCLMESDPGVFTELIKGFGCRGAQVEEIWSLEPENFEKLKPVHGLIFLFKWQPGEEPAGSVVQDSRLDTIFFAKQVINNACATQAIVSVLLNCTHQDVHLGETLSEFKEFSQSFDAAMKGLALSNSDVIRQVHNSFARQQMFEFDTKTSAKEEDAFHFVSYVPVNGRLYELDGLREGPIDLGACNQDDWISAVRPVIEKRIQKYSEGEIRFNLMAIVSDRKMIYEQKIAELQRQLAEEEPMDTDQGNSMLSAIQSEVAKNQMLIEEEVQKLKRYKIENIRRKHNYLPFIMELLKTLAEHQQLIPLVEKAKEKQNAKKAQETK
Outline: as §1

[8] = biological target: USP10 (UniProt Q14694)
Outline: as §1

[9] = biological target: T6, USP15 (UniProt Q9Y4E8)
T6 sequence (whole entry): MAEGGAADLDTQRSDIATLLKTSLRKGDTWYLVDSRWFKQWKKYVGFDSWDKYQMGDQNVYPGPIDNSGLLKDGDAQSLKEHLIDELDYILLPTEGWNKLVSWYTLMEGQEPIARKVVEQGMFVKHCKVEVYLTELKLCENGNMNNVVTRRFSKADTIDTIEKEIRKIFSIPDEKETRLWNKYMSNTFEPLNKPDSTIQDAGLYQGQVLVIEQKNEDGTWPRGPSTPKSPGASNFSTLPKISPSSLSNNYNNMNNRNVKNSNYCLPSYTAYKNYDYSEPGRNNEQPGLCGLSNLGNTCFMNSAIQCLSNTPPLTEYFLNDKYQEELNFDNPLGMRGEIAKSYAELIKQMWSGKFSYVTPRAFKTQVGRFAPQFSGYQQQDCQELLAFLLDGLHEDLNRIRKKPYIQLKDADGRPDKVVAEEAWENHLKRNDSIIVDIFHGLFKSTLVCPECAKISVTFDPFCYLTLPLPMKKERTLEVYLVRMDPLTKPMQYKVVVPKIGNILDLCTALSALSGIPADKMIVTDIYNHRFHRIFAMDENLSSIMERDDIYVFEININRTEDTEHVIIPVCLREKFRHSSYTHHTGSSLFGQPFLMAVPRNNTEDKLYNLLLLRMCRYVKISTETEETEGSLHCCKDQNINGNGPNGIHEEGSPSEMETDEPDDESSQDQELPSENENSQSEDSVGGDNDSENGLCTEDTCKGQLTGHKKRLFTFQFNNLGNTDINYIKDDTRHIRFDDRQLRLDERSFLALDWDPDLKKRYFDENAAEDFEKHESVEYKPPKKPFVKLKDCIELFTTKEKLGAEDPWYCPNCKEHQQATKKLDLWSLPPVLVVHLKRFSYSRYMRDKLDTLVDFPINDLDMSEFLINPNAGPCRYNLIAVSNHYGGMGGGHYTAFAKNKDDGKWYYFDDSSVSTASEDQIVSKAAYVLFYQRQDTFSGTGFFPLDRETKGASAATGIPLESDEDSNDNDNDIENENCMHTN
Outline: as §1

[10] = biological target: USP16 (UniProt Q9Y5T5)
Outline: as §1

Measured: log2 ratio of Biotin-Ahx-Ub-VS probe labelling

Sequence of USP16 (Q9Y5T5 whole entry, looked up): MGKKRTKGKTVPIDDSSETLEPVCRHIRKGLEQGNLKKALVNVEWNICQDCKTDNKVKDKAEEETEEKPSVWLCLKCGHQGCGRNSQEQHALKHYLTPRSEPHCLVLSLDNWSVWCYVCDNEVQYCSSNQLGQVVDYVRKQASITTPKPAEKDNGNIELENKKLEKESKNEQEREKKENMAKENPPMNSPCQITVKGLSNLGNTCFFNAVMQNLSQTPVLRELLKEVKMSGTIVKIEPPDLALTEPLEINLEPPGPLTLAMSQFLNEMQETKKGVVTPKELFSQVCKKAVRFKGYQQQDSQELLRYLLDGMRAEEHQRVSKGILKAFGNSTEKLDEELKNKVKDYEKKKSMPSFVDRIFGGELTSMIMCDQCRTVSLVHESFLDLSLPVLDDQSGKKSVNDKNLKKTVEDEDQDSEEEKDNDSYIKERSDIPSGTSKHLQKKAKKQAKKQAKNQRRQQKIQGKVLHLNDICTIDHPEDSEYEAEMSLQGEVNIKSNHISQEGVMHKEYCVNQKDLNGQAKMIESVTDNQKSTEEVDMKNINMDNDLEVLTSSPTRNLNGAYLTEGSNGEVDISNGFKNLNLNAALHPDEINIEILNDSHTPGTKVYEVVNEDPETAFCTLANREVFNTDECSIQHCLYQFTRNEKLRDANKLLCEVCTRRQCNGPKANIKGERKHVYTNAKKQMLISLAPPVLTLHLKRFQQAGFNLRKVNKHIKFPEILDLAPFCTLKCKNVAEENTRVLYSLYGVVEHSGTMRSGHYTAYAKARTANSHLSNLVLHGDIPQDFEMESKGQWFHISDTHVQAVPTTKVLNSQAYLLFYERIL
Sequence of UCHL1 (P09936 whole entry, looked up): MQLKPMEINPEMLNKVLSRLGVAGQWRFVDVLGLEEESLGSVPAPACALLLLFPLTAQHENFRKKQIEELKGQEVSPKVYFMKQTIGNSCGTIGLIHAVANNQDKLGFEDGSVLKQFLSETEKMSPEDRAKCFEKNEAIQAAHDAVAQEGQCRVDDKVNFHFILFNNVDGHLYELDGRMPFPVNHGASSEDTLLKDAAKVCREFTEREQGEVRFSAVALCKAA
Sequence of USP10 (Q14694 whole entry): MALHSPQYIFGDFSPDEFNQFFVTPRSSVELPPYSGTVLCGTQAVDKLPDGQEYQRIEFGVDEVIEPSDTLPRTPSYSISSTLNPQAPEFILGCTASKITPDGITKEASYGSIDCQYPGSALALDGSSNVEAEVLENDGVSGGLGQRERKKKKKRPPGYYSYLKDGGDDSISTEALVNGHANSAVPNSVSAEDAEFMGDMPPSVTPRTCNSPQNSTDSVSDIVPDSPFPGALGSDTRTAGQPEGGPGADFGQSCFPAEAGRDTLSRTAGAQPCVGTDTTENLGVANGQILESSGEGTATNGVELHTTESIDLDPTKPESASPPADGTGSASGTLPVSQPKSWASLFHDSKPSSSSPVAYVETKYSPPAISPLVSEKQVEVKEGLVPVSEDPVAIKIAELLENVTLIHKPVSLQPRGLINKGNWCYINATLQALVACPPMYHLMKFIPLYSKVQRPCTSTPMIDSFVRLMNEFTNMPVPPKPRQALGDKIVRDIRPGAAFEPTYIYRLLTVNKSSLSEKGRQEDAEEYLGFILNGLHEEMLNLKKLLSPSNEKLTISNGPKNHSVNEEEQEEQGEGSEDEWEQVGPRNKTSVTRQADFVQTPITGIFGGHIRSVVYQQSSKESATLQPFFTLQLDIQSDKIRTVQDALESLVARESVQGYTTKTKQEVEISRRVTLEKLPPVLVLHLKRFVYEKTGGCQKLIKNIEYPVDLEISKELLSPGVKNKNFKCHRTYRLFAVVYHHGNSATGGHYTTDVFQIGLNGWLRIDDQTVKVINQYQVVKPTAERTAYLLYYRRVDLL

CS(=O)(=O)c1ccc(CNC(=O)CCl)cc1
inactive: [1] -0.168 | [2] -0.575 | [3] -0.126 | [4] -0.155 | [6] 0.301 | [7] -0.165 | [8] -0.141 | [9] -0.268 | [10] -0.251
active: [5] -1.33
